# Activity calls are given as the source filed them.
# Legend:
# [1] = molecular target: Albumin (Bos taurus) (UniProt P02769); experiment: bovine serum albumin binders on microarray, profiling panel, artefact control for SMM control protein annotation, biochemical, small-molecule microarray, Alexa647 label, 635/667 nm fluorescence (AID 1118); conditions: BSA-A647 binding, fluorescence 635 nm, higher = more signal;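 note: score merges 667 nm emission intensity and signal-to-noise per printed compound spot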
# [2] = small-molecule microarray binders of probe aXIP, primary screen, biochemical, NeuroSMM set, 635/667 nm fluorescence (AID 1119); conditions: higher = more signal, called active from +8 up or from −8 down;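 note: probe is the protein aXip251-270 applied at 1 µg/mL to compound-printed slides; binding of probe to printed compounds measured as 667 nm fluorescence plus signal to noise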
# [3] = small-molecule binders of probe aNOTCH3, primary screen, biochemical, small-molecule microarray, 635/667 nm fluorescence (AID 1120); conditions: higher = more signal;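 note: probe is a biotin-tagged antibody raised against NOTCH3 rather than NOTCH3 protein; score merges spot fluorescence near 667 nm with spot signal to noise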
# [4] = small-molecule binders of probe aNOTCH2, primary screen, biochemical, small-molecule microarray, 635/667 nm fluorescence (AID 1121); conditions: higher = more signal;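 note: score merges feature fluorescence read at 667 nm with its signal to noise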
# [5] = molecular target: Carbonic anhydrase 2 (Homo sapiens) (UniProt P00918); experiment: CAII small-molecule binders, profiling panel, biochemical, small-molecule microarray, Alexa647-labelled CAII (AID 1122); conditions: CAII-A647 binding fluorescence, higher = more signal
# [6] = COS7 lysate on small-molecule microarray, probe aHis, 635 nm (AID 1123); conditions: COS7 cell lysate, fluorescence, higher = more signal;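 note: z-score combines 667nm fluorescence intensity with signal-to-noise per printed compound spot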
# [7] = compound binding in COS7 lysate, probe aLAP1, primary screen, cell lysate, small-molecule microarray (AID 1124); conditions: probe aLAP1, fluorescence, higher = more signal;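 note: lysate comes from COS7 cells expressing LAP1 and is applied at 0.3 µg/mL; score merges spot fluorescence near 667 nm with signal-to-noise over triplicate slides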
# [8] = test system: Sam68 (KHDRBS1); experiment: Sam68 small-molecule binders, primary screen, biochemical, small-molecule microarray, 635 nm fluorescence (AID 1125); conditions: small-molecule microarray binding, higher = more signal;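 note: score merges 667 nm channel intensity with signal to noise over triplicate slides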
# [9] = test system: Chordin-like protein 2 (CHRDL2); experiment: CHRDL2 small-molecule binders, primary screen, biochemical, small-molecule microarray, 635 nm fluorescence (AID 1126); conditions: small-molecule microarray binding, fluorescence 635 nm; higher = more signal;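 note: printed compound slides probed with Chrdl2 protein at 4 µg/mL for 1 h at 4 C; score merges 667 nm emission intensity with signal to noise over three replicate slides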
# [10] = molecular target: Concanavalin-A (Canavalia ensiformis) (UniProt P02866); experiment: ConA small-molecule binders, primary screen, artefact control for SMM control protein annotation, biochemical, small-molecule microarray, Alexa647 label, 635 nm (AID 1127); conditions: ConA-A647 binding fluorescence, higher = more signal;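 note: z combines 667 nm emission intensity with signal-to-noise across three replicate slides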
# [11] = anti-His antibody binders, primary screen, artefact control for SMM control protein annotation, biochemical, small-molecule microarray, 635 nm fluorescence (AID 1128); conditions: anti-His Alexa647 antibody binding, higher = more signal;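 note: score merges feature fluorescence with signal-to-noise for each printed compound spot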
# [12] = test system: Human papillomavirus type 1a E7 protein (residues 1-88); experiment: HPV1a E7 small-molecule binders, primary screen, biochemical, small-molecule microarray, residues 1-88, 635 nm (AID 1129); conditions: small-molecule microarray binding, fluorescence 635 nm; higher = more signal
# [13] = molecular target: Focal adhesion kinase 1 (Homo sapiens) (UniProt Q05397); experiment: small-molecule microarray binders of FAK, primary screen, biochemical, 635/667 nm fluorescence, BSA, DTT (AID 1130); conditions: PTK2 binding, 635 nm fluorescence, higher = more signal;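 note: composite of spot emission at 667 nm and signal to noise over triplicate slides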
# [14] = test system: Fibrinogen (Alexa647-labelled); experiment: fibrinogen binders on compound microarrays, profiling panel, artefact control for SMM control-protein annotation, biochemical, small-molecule microarray, 635/667 nm fluorescence (AID 1131); conditions: fibrinogen-A647 binding fluorescence, higher = more signal;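 note: z-score merges 667 nm fluorescence with per-spot signal-to-noise over triplicate slides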
# [15] = molecular target: Follistatin (Homo sapiens) (UniProt P19883); experiment: follistatin binders on small-molecule microarrays, primary screen, biochemical, small-molecule microarray, 635/667 nm fluorescence (AID 1132); conditions: FST binding, 635 nm fluorescence, higher = more signal
# [16] = molecular target: Fibroblast growth factor 2 (Homo sapiens) (UniProt P09038); experiment: FGF2 binders on small-molecule microarrays, primary screen, biochemical, small-molecule microarray, 635/667 nm fluorescence (AID 1133); conditions: small-molecule microarray binding, FGF2, fluorescence 635/667; higher = more signal
# [17] = mitochondrial membrane potential change in A549 cells, profiling panel, cell-based, JC-1 fluorescence, basal, 24 h, 100 nL (AID 1138); conditions: higher = more signal;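 note: A549 lung adenocarcinoma cells under basal conditions with no added stimulus; test concentration not given here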
# [18] = test system: Lefty1; experiment: Lefty1 binders on small-molecule microarrays, primary screen, biochemical, small-molecule microarray, 635/667 nm fluorescence (AID 1139); conditions: small-molecule microarray binding, fluorescence 635/667; higher = more signal
# [19] = test system: wheat germ agglutinin (Triticum aestivum), Alexa647-labelled; experiment: wheat germ agglutinin binders on compound microarrays, profiling panel, artefact control for SMM control-protein annotation, biochemical, small-molecule microarray, 635/667 nm fluorescence (AID 1140); conditions: WGA-A647 binding, 635 nm fluorescence, higher = more signal;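 note: score merges 667 nm feature emission with signal to noise over triplicate slides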
# [20] = molecular target: Luciferin 4-monooxygenase (Photinus pyralis) (UniProt P08659); experiment: firefly luciferase enzyme inhibitors, primary screen, biochemical, luminescence, purified enzyme, 2006 set (AID 1141); conditions: SteadyGlo luminescence, 30 min, higher = more signal, called active from +8 up or from −8 down;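 note: cell-free assay with purified firefly luciferase at 100 ng per well in PBS; test concentration not given here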
# Luciferin 4-monooxygenase (Photinus pyralis), sequence (P08659 whole entry, looked up): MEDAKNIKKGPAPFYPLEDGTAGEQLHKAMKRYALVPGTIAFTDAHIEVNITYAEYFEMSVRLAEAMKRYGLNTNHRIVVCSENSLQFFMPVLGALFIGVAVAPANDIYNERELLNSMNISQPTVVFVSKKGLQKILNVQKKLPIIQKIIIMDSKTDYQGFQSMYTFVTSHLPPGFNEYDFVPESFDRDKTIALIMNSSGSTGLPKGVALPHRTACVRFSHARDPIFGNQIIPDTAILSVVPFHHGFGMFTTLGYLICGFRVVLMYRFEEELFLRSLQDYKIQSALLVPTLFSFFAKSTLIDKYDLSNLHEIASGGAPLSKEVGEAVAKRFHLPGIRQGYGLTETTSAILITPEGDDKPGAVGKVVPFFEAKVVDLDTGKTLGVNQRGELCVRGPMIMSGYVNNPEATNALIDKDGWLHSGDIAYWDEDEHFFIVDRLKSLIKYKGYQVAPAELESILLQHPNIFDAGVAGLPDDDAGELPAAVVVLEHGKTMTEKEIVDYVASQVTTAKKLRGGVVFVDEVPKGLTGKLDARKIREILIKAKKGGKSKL
# Albumin (Bos taurus), sequence (P02769 whole entry, looked up): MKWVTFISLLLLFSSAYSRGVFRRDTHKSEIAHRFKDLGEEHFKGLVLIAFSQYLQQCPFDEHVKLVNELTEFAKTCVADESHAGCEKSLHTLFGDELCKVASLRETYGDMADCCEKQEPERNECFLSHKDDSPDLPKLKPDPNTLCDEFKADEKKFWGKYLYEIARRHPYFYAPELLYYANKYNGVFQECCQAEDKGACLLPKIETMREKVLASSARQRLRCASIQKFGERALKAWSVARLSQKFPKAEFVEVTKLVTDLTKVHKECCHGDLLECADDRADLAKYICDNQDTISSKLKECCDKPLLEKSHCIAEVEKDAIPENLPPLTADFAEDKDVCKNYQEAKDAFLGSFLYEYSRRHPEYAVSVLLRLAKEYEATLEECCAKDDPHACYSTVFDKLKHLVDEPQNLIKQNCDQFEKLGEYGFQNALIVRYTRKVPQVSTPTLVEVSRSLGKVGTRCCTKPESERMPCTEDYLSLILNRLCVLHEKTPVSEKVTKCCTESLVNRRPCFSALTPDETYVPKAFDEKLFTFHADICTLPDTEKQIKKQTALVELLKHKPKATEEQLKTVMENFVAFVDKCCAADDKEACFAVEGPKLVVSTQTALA
# Focal adhesion kinase 1 (Homo sapiens), sequence (Q05397 whole entry, looked up): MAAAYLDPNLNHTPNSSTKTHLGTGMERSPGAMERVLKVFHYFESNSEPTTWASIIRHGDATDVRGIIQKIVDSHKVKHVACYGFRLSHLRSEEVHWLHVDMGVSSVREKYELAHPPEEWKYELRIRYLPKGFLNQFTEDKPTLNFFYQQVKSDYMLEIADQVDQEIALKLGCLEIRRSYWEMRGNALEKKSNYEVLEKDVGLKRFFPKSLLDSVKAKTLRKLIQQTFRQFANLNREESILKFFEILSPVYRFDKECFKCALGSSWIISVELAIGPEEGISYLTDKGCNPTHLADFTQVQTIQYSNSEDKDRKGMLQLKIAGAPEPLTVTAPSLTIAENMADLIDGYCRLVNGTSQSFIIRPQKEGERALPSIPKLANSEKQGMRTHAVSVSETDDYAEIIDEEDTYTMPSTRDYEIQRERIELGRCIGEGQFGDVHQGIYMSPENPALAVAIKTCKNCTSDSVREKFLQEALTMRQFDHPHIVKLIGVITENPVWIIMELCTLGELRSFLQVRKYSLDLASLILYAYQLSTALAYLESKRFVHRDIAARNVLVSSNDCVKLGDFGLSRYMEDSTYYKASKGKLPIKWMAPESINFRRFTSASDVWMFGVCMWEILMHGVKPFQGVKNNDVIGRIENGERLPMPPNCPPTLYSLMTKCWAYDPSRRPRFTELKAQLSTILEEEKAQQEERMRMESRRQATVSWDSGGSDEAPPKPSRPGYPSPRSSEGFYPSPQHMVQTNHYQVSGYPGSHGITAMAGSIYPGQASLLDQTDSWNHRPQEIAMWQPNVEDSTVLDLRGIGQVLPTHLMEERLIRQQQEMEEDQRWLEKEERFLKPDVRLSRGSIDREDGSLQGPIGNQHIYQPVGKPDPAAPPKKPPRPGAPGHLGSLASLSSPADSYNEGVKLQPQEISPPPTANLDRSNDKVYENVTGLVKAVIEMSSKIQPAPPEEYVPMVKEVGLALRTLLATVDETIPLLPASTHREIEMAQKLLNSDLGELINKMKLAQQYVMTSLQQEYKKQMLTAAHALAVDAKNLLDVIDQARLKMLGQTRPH
# Follistatin (Homo sapiens), sequence (P19883 whole entry, looked up): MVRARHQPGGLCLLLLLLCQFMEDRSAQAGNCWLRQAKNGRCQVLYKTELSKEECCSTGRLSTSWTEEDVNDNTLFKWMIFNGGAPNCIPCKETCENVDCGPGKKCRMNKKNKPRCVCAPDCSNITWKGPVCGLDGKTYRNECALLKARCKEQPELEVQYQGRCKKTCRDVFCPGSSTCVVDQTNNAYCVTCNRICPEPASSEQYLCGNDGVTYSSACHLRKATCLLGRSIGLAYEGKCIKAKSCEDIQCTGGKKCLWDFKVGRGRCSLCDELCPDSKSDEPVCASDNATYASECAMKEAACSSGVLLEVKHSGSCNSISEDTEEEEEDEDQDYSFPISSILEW
# Concanavalin-A (Canavalia ensiformis), sequence (P02866 whole entry, looked up): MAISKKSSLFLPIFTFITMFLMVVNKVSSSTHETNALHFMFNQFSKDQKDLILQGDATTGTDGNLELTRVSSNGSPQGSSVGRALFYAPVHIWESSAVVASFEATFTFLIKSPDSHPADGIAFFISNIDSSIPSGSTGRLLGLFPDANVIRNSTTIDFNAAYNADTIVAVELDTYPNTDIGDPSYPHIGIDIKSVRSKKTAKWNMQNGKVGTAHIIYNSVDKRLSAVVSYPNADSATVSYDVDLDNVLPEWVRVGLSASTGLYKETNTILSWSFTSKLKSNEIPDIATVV
# Fibroblast growth factor 2 (Homo sapiens), sequence (P09038 whole entry, looked up): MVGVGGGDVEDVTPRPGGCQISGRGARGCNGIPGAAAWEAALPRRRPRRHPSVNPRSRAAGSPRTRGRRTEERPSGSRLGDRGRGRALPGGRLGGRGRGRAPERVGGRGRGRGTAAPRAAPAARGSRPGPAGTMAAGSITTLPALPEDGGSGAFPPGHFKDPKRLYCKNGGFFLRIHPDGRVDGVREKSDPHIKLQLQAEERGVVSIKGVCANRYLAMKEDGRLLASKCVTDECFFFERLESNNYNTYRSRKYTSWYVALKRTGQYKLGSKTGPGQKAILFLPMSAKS
Compound,composite z-score [1],composite Z-score [2],composite z-score [3],composite z-score [4],composite z-score [5],composite z-score [6],composite z-score [7],composite z-score [8],composite z-score [9],composite z-score [10],composite z-score [11],composite z-score [12],composite z-score [13],composite z-score [14],composite z-score [15],composite z-score [16],z-score [17],composite z-score [18],composite z-score [19],z-score [20]
O=C1C[C@]2(c3ccc([N+](=O)[O-])cc3)C(=O)N(C3CC3)c3cc(CO)ccc3[C@H]2N1C1CCCCC1,-0.806,0.127 (inactive),-0.103,-0.172,-0.0953,0.792,0.835,0.0418,-0.308,0.55,-0.268,-0.115,0.0202,-0.408,-0.0193,0.173,-0.22,-0.0446,0.0523,0.277 (inactive)
COCCOC(=O)N1C(=O)[C@@]2(c3cc(C#CCC(C(=O)OC)C(=O)OC)ccc31)[C@H](C(=O)Nc1nc3ccccc3s1)[C@H]1C(=O)O[C@H](c3ccccc3)[C@H](c3ccccc3)N1[C@@H]2c1ccc(OCCO)cc1,-0.978,1.21 (inactive),0.414,0.0328,0.487,1.24,0.705,1.29,1.32,1.18,2.33,0.988,0.35,0.746,1.39,1.79,-2.33,1.64,0.44,-4.07 (inactive)
C=CCOC(=O)[C@@H]1[C@H]2C(=O)O[C@H](c3ccccc3)[C@H](c3ccccc3)N2[C@H](c2ccc(OCCOC(=O)[C@H]3C[C@H]4C(=O)N[C@@H](CCCCN(C)C)C(=O)N4[C@H]3c3ccc(O)cc3)cc2)[C@@]12C(=O)Nc1ccc(I)cc12,-0.839,0.929 (inactive),0.0006,-0.0698,0.426,1.95,0.148,1.29,1.1,1.15,1.2,1.17,1.03,0.541,1.4,1.37,-0.641,1.58,0.538,-4.54 (inactive)
C[C@@H]1ON(c2ccccc2)[C@H](c2ccccc2)[C@H]1C(=O)O,-0.189,-0.107 (inactive),-0.0971,-0.0846,0.685,-0.0056,0.361,0.0005,0.204,-0.0755,0.468,0.212,0.209,0.722,1.3,0.931,-0.152,0.309,0.607,-0.0018 (inactive)
C=CCOC(=O)[C@H]1[C@@H]2C(=O)O[C@@H](c3ccccc3)[C@@H](c3ccccc3)N2[C@@H](c2ccc(OCCOC(=O)[C@H]3C[C@H]4C(=O)N[C@@H](CC(C)C)C(=O)N4[C@H]3c3ccc(O)cc3)cc2)[C@]12C(=O)Nc1ccccc12,-1.5,0.0398 (inactive),0.0695,-0.0666,0.368,1.74,0.878,1.31,1.26,1.06,0.1,1.26,0.66,0.8,1.36,1.79,-1.48,1.39,0.624,-0.782 (inactive)
C=CC[C@]1(C(=O)NCC(O)CO)COC(c2ccc(OCCCO)cc2)=N1 (stereo not given in full),-0.506,-0.181 (inactive),0.0897,-0.0209,0.674,1.56,0.553,-0.174,-0.582,-1.45,-0.493,0.57,-0.0726,-1.36,0.821,1.01,-0.565,-0.513,-0.326,0.0208 (inactive)
COCCOC(=O)N1C(=O)[C@@]2(c3cc(C#CCCO)ccc31)[C@H](c1ccccc1OCCO)N1[C@H](c3ccccc3)[C@H](c3ccccc3)OC(=O)[C@H]1[C@@H]2C(N)=O,-0.0956,-0.0135 (inactive),-0.0054,-0.118,0.578,1.89,0.128,1.3,0.0193,1.05,1.75,1.24,0.621,0.996,1.02,0.963,-0.0726,0.78,0.246,0.85 (inactive)
C[C@@H]1NC(=O)C([C@@H](C)OCc2ccccc2)NC(=O)[C@@]23C(=O)N[C@@H](Cc4ccccc4)C2[C@H](C)[C@@]2(C)O[C@H]2C3/C=C/C/C=C\CNC1=O (stereo not given in full),-1.17,2.08 (inactive),-0.222,-0.125,0.61,-0.13,0.0711,-0.503,0.209,-0.928,-0.839,-1.36,-0.526,-0.397,0.0746,0.0742,-0.0956,0.0892,-0.117,0.0545 (inactive)
O=C1[C@@H]2[C@@H](CC(COc3ccccc3)=C([C@H](O)CCc3ccccc3)[C@@H]2CO)C(=O)N1Cc1ccccc1,0.574,0.356 (inactive),0.15,-0.148,0.42,1.05,0.424,0.582,0.249,0.929,1.71,0.332,1.2,0.724,0.561,0.175,2.07,0.715,0.124,-0.172 (inactive)
Cc1ccc(S[C@]2(C(=O)NC3CC3)CC(=O)N(C(C)C)[C@@H]2c2ccc(CO)cc2I)cc1,0.899,-0.6 (inactive),-0.364,-0.2,0.7,1.16,0.048,0.238,-1.06,0.0412,1.49,0.882,0.411,-0.36,0.536,-0.471,0.51,0.303,0.969,1.29 (inactive)
CCOC(=O)C[C@H]1[C@H](OC(=O)c2ccccc2-c2ccccc2)[C@@H](NC(=O)c2ccc3ccccc3c2)c2cc(OCCCO)ccc2N1C(=O)Cc1ccc(OC)cc1,0.227,0.25 (inactive),-0.186,-0.101,-0.165,0.14,0.232,-0.868,-0.341,-0.12,-0.262,-0.191,0.0564,0.805,0.0992,-0.0445,0.847,-0.0328,-0.178,-0.146 (inactive)

# Reference: PubChem BioAssay
